Source: PubChem (Broad Institute)
A selection: hits, their analogues and other compounds. The true share with any hit is near 0.53%.
TcdB inh = TcdB glycohydrolase inhibitors, primary screen, biochemical, single point, plate reader | Toxin B (Clostridioides difficile), P18177 | TcdB glycohydrolase enzymatic assay | inhibition, % at 9.99 µM | hit rate 0.24% among 350,000; in the data active = inhibition above about 10%
PrP UTR inh = inhibition of PrP 5' UTR reporter expression | cell-based PrP 5' UTR mRNA reporter, plate reader | inhibition, % (no concentration beside the values) | hit rate 0.35% among 340,000 | AID 488862, 2010; in the data active = inhibition above about 52%; note: 0 = median of the neutral control wells
BioA inh = M. tuberculosis BioA enzyme inhibitors, primary screen, biochemical, plate reader, single point, HTS; 7,8-diaminopelargonic acid synthase BioA (Mycobacterium tuberculosis); purified M. tuberculosis BioA enzyme; inhibition, % at 9.99 µM; hit rate 0.096% among 360,000; AID 602481, 2012; in the data active = inhibition above about 40%
Yp Topo-I inh = Yersinia pestis topoisomerase I inhibitors, primary screen, biochemical, cleavage product accumulation, plate reader, single point; AID 504884, 2011; activity, % at 10 µM; DNA topoisomerase I (Yersinia pestis CO92); Y. pestis Topo-I cleavage product accumulation; hit rate 0.064% among 360,000; in the data active = activity above about 50%, passing the limit was not always enough
Active calls of the source: *; . = not tested or not shown.

SMILES	TcdB inh	PrP UTR inh	BioA inh	Yp Topo-I inh
CCOC(=O)c1ccc[n+](CC(=O)c2ccc(NC(=O)c3ccccc3)cc2)c1	12.4*	2.7	-1.9	-2.3
Cc1cc(C(=O)NC2CC(C)(C)Cc3c2cnn3-c2cccc(F)c2)n(C)n1 (configuration not stated)	0.4	-24.8	19.6	15.3
N#C[C@@H]1[C@@H](c2ccc(-c3ccncc3)cc2)[C@@H](CO)N1C(=O)C1CCCC1	0.9	.	-0.2	.
CCCCN(CCCC)C(=O)C1(P(=O)(c2ccccc2)c2ccccc2)CCC1	1.6	-15.3	1.8	54.6*
COc1cc(C2CC(=O)Oc3cc4c(cc32)OCO4)cc(OC)c1OC (configuration not stated)	0.6	-13.1	0.6	4.5
Cc1nn2cc(-c3cccc(Cl)c3)cnc2c1Br	10.4*	-74.4	.	10.0
O=C1COc2ccc(C(=O)COC(=O)CNS(=O)(=O)c3cccc(F)c3)cc2N1	12.0*	.	-0.7	-3.2
O=C(C[C@H]1C/C=C\CC[C@H](Cc2ccc(F)cc2)C(=O)O[C@@H](c2ccccc2)CNC1=O)N[C@@H](CO)Cc1ccccc1	0.9	6.2	-1.4	88.7*
O=C(O)c1cccc(N/N=C/c2cccnc2)c1	-4.4	-20.6	.	5.4
C[C@H]1CN([C@@H](C)CO)C(=O)c2cccc(NS(=O)(=O)c3ccccc3)c2O[C@H]1CN(C)Cc1ccc(Oc2ccccc2)cc1	1.3	.	2.4	.
O=C(N/N=C/c1ccc(O)cc1)c1[nH]c2ccc(Br)cc2c1-c1ccccc1	2.4	39.2	.	10.9
Cc1cccc(CN2CCN(c3ccccn3)CC2)c1	.	-14.6	-3.6	-4.3
Cn1ncc(Cl)c1C(=O)N/N=C/c1cccc(OC2CSC2)c1	22.9*	5.2	.	-5.5
FC(F)(F)c1cc(Cl)c2nc(-c3ccccc3)c(Cc3ccsc3)n2c1	10.4*	.	.	.
O=C1/C(=C/c2cccnc2)SC(=NCc2ccccc2)N1Cc1ccccc1	10.1*	-8.1	.	-2.6
CCOc1ccc2c(C)nc(NC3=NC(C)(C)C=C(C)N3)nc2c1	10.6*	-8.7	2.6	27.2
O=C(Nc1ccccc1F)N(Cc1ccc(F)cc1)Cc1nc2ccccc2c(=O)[nH]1	24.2*	-48.2	.	16.7
CCOc1cc(/C=N\n2nnnc2N)ccc1O	22.6*	-21.7	0.8	0.3
CC(=O)N1CCN(c2ccc(S(C)(=O)=O)cc2[N+](=O)[O-])CC1	10.9*	-21.3	9.5	-5.3
CN1c2ccc(-c3cccc(F)c3)cc2[C@H]2[C@H](CCN2C(=O)C2CCOCC2)[C@@H]1CO	0.7	.	38.3	.
C[C@H]1CN([C@@H](C)CO)S(=O)(=O)c2ccc(-c3cccc(C#N)c3)cc2O[C@@H]1CN(C)C(=O)C1CC1	-1.2	.	1.1	.
Cc1oc2ccc(OCc3ccccc3F)cc2c1C(=O)O	.	-3.4	-1.1	4.0
C[C@H](O)C#Cc1ccc2c(c1)O[C@@H](CN(C)C(=O)Nc1ccccc1)[C@@H](C)CN([C@@H](C)CO)S2(=O)=O	0.4	.	0.7	.
CC(=O)N1CCN=C1SCc1ccc(Br)cc1	0.6	-7.4	-1.1	-1.1
Cc1ccc(-c2csc(NC(=O)c3cccc(C)c3)c2C(=O)O)cc1	6.0	-25.4	-2.7	-8.7
SMILES	TcdB inh	PrP UTR inh	BioA inh	Yp Topo-I inh
COc1ccc(S(=O)(=O)N(C)C[C@@H]2Oc3c(NC(=O)c4ccncc4)cccc3C(=O)N([C@@H](C)CO)C[C@H]2C)cc1	-0.8	.	0.3	.
COc1cc2[nH]c(=S)n(Cc3cccs3)c(=O)c2cc1OC	25.0*	-13.1	0.5	-6.0
Cc1cccc(N(C)S(=O)(=O)c2ccc(-c3cnc(C4CC4)o3)cc2)c1	-1.4	58.7*	-1.7	21.9
O=C(N/N=C/c1ccc(O)c(O)c1)C1CC1	16.1*	.	-2.2	-5.5
O=C1ON=C(c2ccc(Cl)c([N+](=O)[O-])c2)/C1=C/c1cccc([N+](=O)[O-])c1O	-0.1	-13.7	1.0	-7.7
CC(=O)Oc1ccc(/C=N/NC(=O)CCSc2ccccc2)cc1	10.7*	-28.1	2.7	11.3
O=c1[nH]c2cc(O)ccc2c2ccccc12	10.3*	.	0.5	-2.0
Clc1cccc(CSc2nnc(-c3sccc3-n3cccc3)o2)c1	.	-3.7	-1.3	57.8*
Cc1ccc(-c2csc(NC(=O)/C=C/c3ccco3)c2C(=O)O)cc1	14.6*	0.1	5.2	-8.4
CC1=C(C(=O)NC2CC(C)(C)Cc3c2cnn3-c2cccc(F)c2)OCCO1 (configuration not stated)	0.9	-16.7	58.4*	16.0
CCOc1ccc(/C=N/NC(=O)c2[nH]c3ccc(C)cc3c2C)cc1	0.9	-13.4	-1.2	2.2
CCOC(=O)Cn1c(S(=O)(=O)Cc2ccc(F)cc2)nc(-c2ccccc2)c1-c1ccccc1	.	-14.1	-0.2	52.0*
C[C@@H]1CN([C@@H](C)CO)C(=O)Cc2cc(NC(=O)Cc3cn(C)c4ccccc34)ccc2O[C@@H]1CN(C)S(C)(=O)=O	0.0	.	1.7	.
COc1cc(C=C2CN(C)C(=O)C2=O)ccc1O	21.4*	.	12.0	1.4
CCOC(=O)c1sc2nc(N3CCOCC3)c3c(c2c1N)CCC3	.	-22.9	8.0	6.8
C[C@@H]1CN([C@@H](C)CO)C(=O)c2cc(C#Cc3cccnc3)cnc2O[C@@H]1CN(C)S(C)(=O)=O	0.2	.	5.5	.
CCOCCOC(=O)c1[nH]c2c(c1C)C(=O)CC(c1cc(OC)c(OC)c(OC)c1)C2 (configuration not stated)	3.4	-0.6	14.7	16.4
CCN(CC)C(=O)C1(P(=O)(c2ccccc2)c2ccccc2)CCC1	0.8	.	-0.1	-1.8
COc1ccc(S(=O)(=O)Nc2cccc3c2O[C@H](CN(C)C(=O)Nc2ccc(F)cc2)[C@H](C)CN([C@@H](C)CO)C3=O)cc1	-0.7	.	-1.6	.
CCCCC[C@H]1CCCCC[C@@H](O)C[C@@H](O)[C@@H](O)/C=C/C(=O)O1	1.2	.	.	.
c1ccc2nc(N3CCCC3)c(N3CCCC3)nc2c1	.	-5.8	0.2	-5.7
Cc1ccccc1COc1ccc2oc(C)c(C(=O)O)c2c1	11.6*	-23.3	.	-10.3
O=S(=O)(c1ccccc1)N1CCN(Cc2nnc(-c3ccccc3)o2)CC1	10.1*	.	-0.8	4.7
O=C(CCNC(=O)c1ccccc1Cl)N/N=C\c1ccc(O)cc1	15.1*	-11.3	3.6	4.1
Cc1cccc(-c2ccc([C@@H]3[C@@H](CO)N4C(=O)CN(C(=O)Cc5ccccn5)C[C@H]34)cc2)c1	0.6	.	.	.
SMILES	TcdB inh	PrP UTR inh	BioA inh	Yp Topo-I inh
Cc1ccc(C(=O)OCC(=O)c2cc(C)n(CC3CCCO3)c2C)cc1 (configuration not stated)	16.2*	-28.8	.	27.2
O=C(CCn1cnc2ccccc21)N/N=C/c1ccc(O)cc1	14.0*	-19.3	2.5	-4.9
COc1ccc(C(=O)c2sc3nc(-c4ccccc4)ccc3c2N)cc1	.	-14.5	.	-10.8
CC(C)NC(=O)N(C)C[C@H]1OCCCC[C@@H](C)Oc2ccc(NS(C)(=O)=O)cc2C(=O)N([C@@H](C)CO)C[C@H]1C	-0.1	.	-3.6	.
O=C(Nc1ccc(O)cc1)c1ccc2c(c1)C(=O)N(Cc1ccco1)C2=O	16.4*	-28.7	.	-3.4
C[C@@H]1CCCCO[C@@H](CN(C)Cc2ccc(C(F)(F)F)cc2)[C@H](C)CN([C@H](C)CO)C(=O)c2cc(N(C)C)ccc2O1	-26.0	.	0.8	.
O=S(=O)(c1ccccc1)N1CCN=C1SCc1ccccc1	10.3*	-6.9	.	-2.9
